# Reference: article PMC7819943, “Rice protein-binding microarrays: a tool to detect cis-acting elements near promoter regions in rice”
# Over roughly 39,000 sequences, “fluorescence intensity (a.u.)” has its median near 4,300; the highest 2% begin near 39,000. The full list was thinned out, with the highest values kept by preference.
# Molecular target: T1, OsSMF1 (Oryza sativa, UniProt Q6ZLB0 1-436)
# T1 sequence: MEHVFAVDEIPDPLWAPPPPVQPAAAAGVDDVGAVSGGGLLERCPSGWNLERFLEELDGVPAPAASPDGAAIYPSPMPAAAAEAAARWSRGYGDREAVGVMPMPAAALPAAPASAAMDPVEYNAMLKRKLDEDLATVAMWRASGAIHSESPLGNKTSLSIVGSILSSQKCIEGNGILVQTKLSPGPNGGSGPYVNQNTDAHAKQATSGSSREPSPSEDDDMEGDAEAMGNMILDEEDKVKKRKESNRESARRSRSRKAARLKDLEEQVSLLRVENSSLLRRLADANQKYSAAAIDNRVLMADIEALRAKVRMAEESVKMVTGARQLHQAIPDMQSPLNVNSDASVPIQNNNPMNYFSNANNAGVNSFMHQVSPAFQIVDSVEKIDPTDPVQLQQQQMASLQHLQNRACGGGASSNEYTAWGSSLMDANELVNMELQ
# Assay: protein-binding microarray (RPBM); PBS, 2% BSA, 51.3 ng/ul salmon testes DNA, 50 uM zinc acetate, 200 nM TF, 25 C, 1 h; high values mean tight binding
# Conditions: protein: recombinant; tags: N-terminal polyhistidine and DsRed monomer fusion (pET32a); chain copies: 2; label: CyDye5-dUTP incorporated in the synthesized complementary strand; 3' TTTTT single-stranded linker to array surface; dsDNA, one strand shown
# Summary of the method: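 Transcription factors, each fused N-terminally to a polyhistidine tag and DsRed, were expressed in E. coli BL21-CodonPlus and purified on Ni–NTA. A custom Agilent array was made double-stranded by primer extension with Cy5-dUTP and blocked with 2% BSA. It was incubated with 200 nM protein in PBS, 2% BSA, salmon testes DNA and 50 µM zinc acetate at 25 °C for 1 h, then washed. The binding signal is per-feature fluorescence intensity (arbitrary units) read on an Axon 4000B scanner.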
row,Sequence,binding signal
1,TGGCACATTCTCATCGTATTTTCTTGTTGCTCTATGTATGCGGAGTCACCTAGTGCAG,3180 fluorescence intensity (a.u.)
2,TCACCCCTGAGAAAGACACGTCTTTCTGGTTTAATCCATTCGGAGTCACCTAGTGCAG,3620 fluorescence intensity (a.u.)
3,CCATGTTCCCAACCCCTCTCCCTCATTTTCCACGCGTATGCGGAGTCACCTAGTGCAG,3650 fluorescence intensity (a.u.)
4,AATTGATTTCTCTATAGACAAATAGGGAATGCCAGATTGACGGAGTCACCTAGTGCAG,20100 fluorescence intensity (a.u.)
5,GGAATGGATAGTGTTCTCGGAAGGAAATTGGTGCTGATGTCGGAGTCACCTAGTGCAG,45600 fluorescence intensity (a.u.)
6,CACCTTCTTCAAGCTCCCTCCTCTGAAGCCTCTTCTTCTTCGGAGTCACCTAGTGCAG,34900 fluorescence intensity (a.u.)
7,CTCATTTGAACACATGTACACTACTAATCCTCGTTCTGGACGGAGTCACCTAGTGCAG,39200 fluorescence intensity (a.u.)
8,GCCACGCCCAACCCGTGTCACTGTCACGTGGGCCCCACCCCGGAGTCACCTAGTGCAG,7720 fluorescence intensity (a.u.)
9,CATAATTTTAGGTATCGCTAGGATTTAATTTACACTGTAGCGGAGTCACCTAGTGCAG,3370 fluorescence intensity (a.u.)
10,TTAACGTGTACCACTACATGCATGCAGTGACGACAGTCAGCGGAGTCACCTAGTGCAG,3150 fluorescence intensity (a.u.)
11,ATGTTTGTGAAGTGACATATCACATATTGATCTATCATACCGGAGTCACCTAGTGCAG,5200 fluorescence intensity (a.u.)
12,GTGGCATTGACGTGGCGCTTACGTGTCAATTCTACTCCGGCGGAGTCACCTAGTGCAG,44200 fluorescence intensity (a.u.)
13,ACGCAGCGGGCCAACTCCAACTCATCCCCAGCCTCCACCACGGAGTCACCTAGTGCAG,4360 fluorescence intensity (a.u.)
14,CCGGATATGTTCTCGTAGTTTATATACGTTCATGATGACACGGAGTCACCTAGTGCAG,3450 fluorescence intensity (a.u.)
15,ATATAAGATGTAACTATTACGATGTTTCATGATACAAGTACGGAGTCACCTAGTGCAG,15000 fluorescence intensity (a.u.)
16,ATGACGTGACATTGACGTGGCGCTTACGTGGCAATTCGACCGGAGTCACCTAGTGCAG,25600 fluorescence intensity (a.u.)
17,ACATTACCAAATTTTAACAATGCCAAAATTTTGGTAAGGTCGGAGTCACCTAGTGCAG,3450 fluorescence intensity (a.u.)
18,AAGTTATAACCCACTACATACAAAGATACCACGTCATCATCGGAGTCACCTAGTGCAG,15900 fluorescence intensity (a.u.)
19,CACTCTCCTCCTACACTGCATGCTGCTGCTGACGTGGCTCCGGAGTCACCTAGTGCAG,24900 fluorescence intensity (a.u.)
20,TATCCATGGTGTTTAACAATATATCACTGGATACACGTGTCGGAGTCACCTAGTGCAG,9700 fluorescence intensity (a.u.)
21,GGGCCTCCCCTCCTCCCTTCGCTGGCGAGAGGACGGAGACCGGAGTCACCTAGTGCAG,3400 fluorescence intensity (a.u.)
22,GATATATCCACATCAGCGTGCATACAAGTGTGTCAAAGCTCGGAGTCACCTAGTGCAG,8160 fluorescence intensity (a.u.)
23,CCAGGCACCGACCTGTAGTTGCATCAGCAAACCATGGCTGCGGAGTCACCTAGTGCAG,4690 fluorescence intensity (a.u.)

row,Sequence,binding signal
1,CAGTCCACATAACCTGAACCCAGCGTCAATCCGCAAGCAACGGAGTCACCTAGTGCAG,40200 fluorescence intensity (a.u.)
2,GCGGTTTATGTACACGTCAGCATTTTGCTTCCTTCCTTCCCGGAGTCACCTAGTGCAG,47800 fluorescence intensity (a.u.)
3,GCACAGGCTTGACACCAGTCGAGCCGAGCCGAAACCCCGTCGGAGTCACCTAGTGCAG,3270 fluorescence intensity (a.u.)
4,AGCTAGAACGCACAGACTTTAGGCTTTAGGTACGATGATGCGGAGTCACCTAGTGCAG,43300 fluorescence intensity (a.u.)
5,TGCGCGTCCTGCTCGCCGCTGCCCTCGCTGAGGAGCTCTCCGGAGTCACCTAGTGCAG,63600 fluorescence intensity (a.u.)
6,TTGTAAGCTCAGCCTAGATAGAGTGAAGATATTTTATTGGCGGAGTCACCTAGTGCAG,49700 fluorescence intensity (a.u.)
7,TCCTCCTCGTCGTCATCTCCAACTCCCTCCCGCTCCCTTCCGGAGTCACCTAGTGCAG,5660 fluorescence intensity (a.u.)
8,AGAGCCGAGGCCCGAATTCCTCCGGTCCTCCTCGTGACCCCGGAGTCACCTAGTGCAG,15400 fluorescence intensity (a.u.)
9,AAAGCAACAGCAGCCCAGCACACCACAGCACAGCGCCGCTCGGAGTCACCTAGTGCAG,3180 fluorescence intensity (a.u.)
10,CTCCGATACGTATCCCGTACGTATCGCTATTTACTTCGATCGGAGTCACCTAGTGCAG,4930 fluorescence intensity (a.u.)
11,TATGGATGGGTTTTATTAATAGTCTACGTTTAATATTTATCGGAGTCACCTAGTGCAG,4490 fluorescence intensity (a.u.)
12,AAAATGTGAATCTTTTGTATAGCCAGCTTCTTCTAAAACACGGAGTCACCTAGTGCAG,24900 fluorescence intensity (a.u.)
13,GGGATGTCACACCGTCGAAGGCGTCCAGCTGTCAACATATCGGAGTCACCTAGTGCAG,4720 fluorescence intensity (a.u.)
14,CCGTTAGCCTCCAACGATCCAAACCGCCTCGTCATAAATACGGAGTCACCTAGTGCAG,3460 fluorescence intensity (a.u.)
15,ATGGGGTGGATGCGTCAGAATTTACATAGGCACGGAACGTCGGAGTCACCTAGTGCAG,5800 fluorescence intensity (a.u.)
16,CTCTGTGCTGAAATGGTTAGGTATGTTTTCTTTCTGCTCTCGGAGTCACCTAGTGCAG,40700 fluorescence intensity (a.u.)
17,AAGCACTCCAAACTGCAACGATTATATCAATAAAATAAAACGGAGTCACCTAGTGCAG,39000 fluorescence intensity (a.u.)
18,GCAGGCGTCGGTTTCGCGGCTGGCAGCGGCGGCTCGCTCACGGAGTCACCTAGTGCAG,3200 fluorescence intensity (a.u.)
19,GGAGAGCTCCGGGAAGACGCGCGCTGACGCGGCCTCCCTGCGGAGTCACCTAGTGCAG,8860 fluorescence intensity (a.u.)
20,CAGGTGGTGGTGGCCATTAGTTAGTGGCAAATGTGGAAGGCGGAGTCACCTAGTGCAG,3220 fluorescence intensity (a.u.)
21,CATATCCTCAAGTAGAATTCAAATCCAGTCACATTGCCACCGGAGTCACCTAGTGCAG,4130 fluorescence intensity (a.u.)
22,CTTCACTAAGGTCATCGTCGTGCCTTCCTCGTCCTCCTCCCGGAGTCACCTAGTGCAG,43800 fluorescence intensity (a.u.)
23,AGGGATTATGTGTGTGTAAGATATTTGTGACTAGTTTATTCGGAGTCACCTAGTGCAG,3630 fluorescence intensity (a.u.)
